Test results: the supplement of paper PMC4840960
± gives the standard deviation of the averaged measurements.

Experiments:
[1] = system: E18 rat cortical neuron-glia co-culture; test: fiber score / MBP score (myelination specific beyond OL differentiation) (ratio); higher = more myelination-specific MBP alignment; conditions: treatment time: 8 days (DIV5-DIV13)
Procedure, shortened: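 Papain-dissociated primary E18 rat cortical co-cultures, plated at 20,000 cells/well on poly-d-lysine/laminin 96-well plates, were exposed to library compounds at 1 or 5 µM in myelination medium between DIV5 and DIV13. Following fixation in 4 % paraformaldehyde, cultures were stained for MBP, Olig2 and DAPI, and four 10X fields per well were analysed in duplicate wells. Values are the ratio of fiber score (continuous MBP fiber length per Olig2+ nucleus) to MBP score (thresholded MBP area × intensity per Olig2+ nucleus).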

[2] = system: E18 rat cortical neuron-glia co-culture; test: myelination (MBP fiber length per Olig2+ nucleus), % of 1 µM DAPT response (DMSO = 0) (% of DAPT); higher = more myelination, active = 50 or more; conditions: treatment time: 8 days (DIV5-DIV13)
Procedure, shortened: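 Myelination, expressed as continuous straight MBP fiber length per Olig2+ nucleus, was normalised to 0.1 % DMSO as 0 and a 1 µM positive control as 100. The cultures were primary E18 rat cortical co-cultures dissociated with papain and plated at 20,000 cells/well on poly-d-lysine/laminin-coated 96-well plates. They received library compounds at 1 or 5 µM in myelination medium between DIV5 and DIV13. Analysis covered four 10X fields per well in duplicate wells after 4 % paraformaldehyde fixation and immunostaining for MBP and Olig2 with DAPI.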

NS(=O)(=O)Cc1noc2ccccc12 [Zonisamide]
fiber score / MBP score ([1]; 1 µM): 0.789 | fiber score / MBP score ([1]; 5 µM): 0.799 | myelination ([2]; 1 µM): -33.9 (inactive) | myelination ([2]; 5 µM): -30.8 (inactive)

OCCOCCN1CCN(C2=Nc3ccccc3Sc3ccccc32)CC1 [Quetiapine hemifumarate]
fiber score / MBP score ([1]; 1 µM): 0.545 | fiber score / MBP score ([1]; 5 µM): 0.327 | myelination ([2]; 1 µM): -10 (inactive) | myelination ([2]; 5 µM): -19.9 (inactive)

CC1=Nc2ccc(Cl)cc2S(=O)(=O)N1 [Diazoxide]
fiber score / MBP score ([1]; 1 µM): 1.25 | fiber score / MBP score ([1]; 5 µM): 0.573 | myelination ([2]; 1 µM): 5.81 (inactive) | myelination ([2]; 5 µM): -18.4 (inactive)

CCN1CC(CCN2CCOCC2)C(c2ccccc2)(c2ccccc2)C1=O (centres undefined) [Doxapram]
fiber score / MBP score ([1]; 1 µM): 0.83 | fiber score / MBP score ([1]; 5 µM): 0.769 | myelination ([2]; 1 µM): -10.9 (inactive) | myelination ([2]; 5 µM): -11 (inactive)

CCS(=O)(=O)CCn1c([N+](=O)[O-])cnc1C [Tinidazole]
fiber score / MBP score ([1]; 1 µM): 0.727 | fiber score / MBP score ([1]; 5 µM): 0.706 | myelination ([2]; 1 µM): -10.7 (inactive) | myelination ([2]; 5 µM): -14.2 (inactive)

Nc1nc2ccc(Cl)cc2c2nc(-c3ccco3)nn12
fiber score / MBP score ([1]; 1 µM): 0.556 | fiber score / MBP score ([1]; 5 µM): 0.773 | myelination ([2]; 1 µM): -37.8 (inactive) | myelination ([2]; 5 µM): -3.25 (inactive)

CC(C)NCC(O)c1ccc(O)c(O)c1 (centres undefined) [Isoproterenol]
fiber score / MBP score ([1]; 1 µM): 0.965 | fiber score / MBP score ([1]; 5 µM): 0.931 | myelination ([2]; 1 µM): 13.7 (inactive) | myelination ([2]; 5 µM): 10.5 (inactive)

NC12CC3CC(CC(C3)C1)C2 [Amantadine]
fiber score / MBP score ([1]; 1 µM): 0.736 | fiber score / MBP score ([1]; 5 µM): 0.883 | myelination ([2]; 1 µM): -4.46 (inactive) | myelination ([2]; 5 µM): 0.678 (inactive)

CN(C)[C@@H]1C(O)=C(C(N)=O)C(=O)[C@@]2(O)C(O)=C3C(=O)c4c(O)ccc(Cl)c4[C@@H](O)[C@H]3C[C@@H]12 [Demeclocycline]
fiber score / MBP score ([1]; 1 µM): 0.946 | fiber score / MBP score ([1]; 5 µM): 0.666 | myelination ([2]; 1 µM): -3.29 (inactive) | myelination ([2]; 5 µM): -12.1 (inactive)

Nc1ncnc2c1ncn2[C@@H]1O[C@H](CO)[C@@H](O)[C@@H]1O [Vidarabine]
fiber score / MBP score ([1]; 1 µM): 0.8 | fiber score / MBP score ([1]; 5 µM): 1.2 | myelination ([2]; 1 µM): -13.9 (inactive) | myelination ([2]; 5 µM): 24.3 (inactive)

CN(C)CCC=C1c2ccccc2CCc2ccccc21 [Amitriptyline]
fiber score / MBP score ([1]; 1 µM): 0.785 | fiber score / MBP score ([1]; 5 µM): 1.22 | myelination ([2]; 1 µM): -0.648 (inactive) | myelination ([2]; 5 µM): 30.2 (inactive)

C[C@H](CS)C(=O)N1CCC[C@H]1C(=O)O [Captopril]
fiber score / MBP score ([1]; 1 µM): 0.773 | fiber score / MBP score ([1]; 5 µM): 0.704 | myelination ([2]; 1 µM): -9.04 (inactive) | myelination ([2]; 5 µM): -9.32 (inactive)

CN(C)CCCN1c2ccccc2CCc2ccccc21 [Imipramine]
fiber score / MBP score ([1]; 1 µM): 0.817 | fiber score / MBP score ([1]; 5 µM): 0.517 | myelination ([2]; 1 µM): -3.36 (inactive) | myelination ([2]; 5 µM): -6.74 (inactive)

NCCc1ccc(O)c(O)c1 [Dopamine]
fiber score / MBP score ([1]; 1 µM): 1.28 | fiber score / MBP score ([1]; 5 µM): 1.06 | myelination ([2]; 1 µM): 5.4 (inactive) | myelination ([2]; 5 µM): 0.308 (inactive)

CN[C@H]1CC[C@@H](c2ccc(Cl)c(Cl)c2)c2ccccc21 [Sertraline]
fiber score / MBP score ([1]; 1 µM): 0.689 ± 0.18 | fiber score / MBP score ([1]; 5 µM): 3.18 | myelination ([2]; 1 µM): -5.38 (inactive) | myelination ([2]; 5 µM): -24.9 (inactive)

CC(N)C12CC3CC(CC(C3)C1)C2 (centres undefined) [Rimantadine]
fiber score / MBP score ([1]; 1 µM): 0.962 | fiber score / MBP score ([1]; 5 µM): 0.737 | myelination ([2]; 1 µM): 28.7 (inactive) | myelination ([2]; 5 µM): 62.2

CN(C)CCC(c1ccc(Br)cc1)c1ccccn1 (centres undefined) [Brompheniramine]
fiber score / MBP score ([1]; 1 µM): 0.611 | fiber score / MBP score ([1]; 5 µM): 0.693 | myelination ([2]; 1 µM): -14.9 (inactive) | myelination ([2]; 5 µM): -12.4 (inactive)

CCN(CC)CC(=O)Nc1c(C)cccc1C [Lidocaine]
fiber score / MBP score ([1]; 1 µM): 0.745 | fiber score / MBP score ([1]; 5 µM): 0.698 | myelination ([2]; 1 µM): -26.3 (inactive) | myelination ([2]; 5 µM): -24.5 (inactive)

C[C@@H](c1ncncc1F)[C@](O)(Cn1cncn1)c1ccc(F)cc1F [Voriconazole]
fiber score / MBP score ([1]; 1 µM): 0.693 | fiber score / MBP score ([1]; 5 µM): 0.824 | myelination ([2]; 1 µM): -40.5 (inactive) | myelination ([2]; 5 µM): -29.3 (inactive)

O=C(c1ccccc1)c1ccc2n1CCC2C(=O)O (centres undefined) [Ketorolac]
fiber score / MBP score ([1]; 1 µM): 0.853 | fiber score / MBP score ([1]; 5 µM): 1.12 | myelination ([2]; 1 µM): -4.81 (inactive) | myelination ([2]; 5 µM): 2.63 (inactive)

CC(C)[C@H]1CC[C@H](C(=O)N[C@H](Cc2ccccc2)C(=O)O)CC1 [Nateglinide]
fiber score / MBP score ([1]; 1 µM): 0.796 | fiber score / MBP score ([1]; 5 µM): 0.739 | myelination ([2]; 1 µM): -12.6 (inactive) | myelination ([2]; 5 µM): -10.9 (inactive)

CCN(CC)CC#CCOC(=O)C(O)(c1ccccc1)C1CCCCC1 (centres undefined) [Oxybutynin]
fiber score / MBP score ([1]; 1 µM): 0.964 | fiber score / MBP score ([1]; 5 µM): 0.547 | myelination ([2]; 1 µM): 9.59 (inactive) | myelination ([2]; 5 µM): -5.69 (inactive)

Cc1ccsc1C(=CCCN1CCC[C@@H](C(=O)O)C1)c1sccc1C [Tiagabine]
fiber score / MBP score ([1]; 1 µM): 0.656 | fiber score / MBP score ([1]; 5 µM): 0.716 | myelination ([2]; 1 µM): -23.8 (inactive) | myelination ([2]; 5 µM): -16.6 (inactive)

OCc1cc(C(O)CNCCCCCCOCCCCc2ccccc2)ccc1O (centres undefined) [Salmeterol]
fiber score / MBP score ([1]; 1 µM): 0.225 | fiber score / MBP score ([1]; 5 µM): 0.0809 | myelination ([2]; 1 µM): -29.9 (inactive) | myelination ([2]; 5 µM): -37.6 (inactive)

CCN(CC)CC1CCCCN1CC(=O)N1c2ccccc2C(=O)Nc2cccnc21 (centres undefined) [Otenzepad]
fiber score / MBP score ([1]; 1 µM): 0.774 | fiber score / MBP score ([1]; 5 µM): 0.692 | myelination ([2]; 1 µM): -9.61 (inactive) | myelination ([2]; 5 µM): -15.6 (inactive)

C/C=C1\[C@H]2C=C(C)C[C@]1(N)c1ccc(=O)[nH]c1C2 [Huperzine A]
fiber score / MBP score ([1]; 1 µM): 1.07 | fiber score / MBP score ([1]; 5 µM): 0.872 | myelination ([2]; 1 µM): 8.16 (inactive) | myelination ([2]; 5 µM): -5.77 (inactive)
